The target of assay [1] is Nuclear receptor coactivator 3 (Homo sapiens) (UniProt Q9Y6Q9). Put plainly: NCOA3 GAL4-fusion reporter inhibition – cell-based, luminescence, quadruplicate, confirmation (AID 588792;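 active = mean inhibition over 43.08%, the solvent-only control mean plus 3 SD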;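 note: 0% = DMSO treated cells and 100% = gossypol at 36 µM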). The following applies: HEK293 GAL4-SRC3 luciferase reporter, at 3.6 µM, active compounds read high.
In assay [2] the test system is transactivating tegument protein VP16 (Human herpesvirus 1), Gal4-VP16 luciferase reporter. Nature of the assay: repression of VP16-driven luciferase reporter – cell-based, luminescence, high throughput, counter-screen for SRC3 inhibitor project (AID 588794). The following applies: mammalian cells, at 3.6 µM, active compounds read high.

Calls of active or inactive are those of the source. Cut-off read from the data, not from the text of the source, unless noted: active = inhibition above about 30%; inactive = the rest.

Nuclear receptor coactivator 3 (Homo sapiens), sequence (Q9Y6Q9 whole entry, looked up, the tested form may be a part): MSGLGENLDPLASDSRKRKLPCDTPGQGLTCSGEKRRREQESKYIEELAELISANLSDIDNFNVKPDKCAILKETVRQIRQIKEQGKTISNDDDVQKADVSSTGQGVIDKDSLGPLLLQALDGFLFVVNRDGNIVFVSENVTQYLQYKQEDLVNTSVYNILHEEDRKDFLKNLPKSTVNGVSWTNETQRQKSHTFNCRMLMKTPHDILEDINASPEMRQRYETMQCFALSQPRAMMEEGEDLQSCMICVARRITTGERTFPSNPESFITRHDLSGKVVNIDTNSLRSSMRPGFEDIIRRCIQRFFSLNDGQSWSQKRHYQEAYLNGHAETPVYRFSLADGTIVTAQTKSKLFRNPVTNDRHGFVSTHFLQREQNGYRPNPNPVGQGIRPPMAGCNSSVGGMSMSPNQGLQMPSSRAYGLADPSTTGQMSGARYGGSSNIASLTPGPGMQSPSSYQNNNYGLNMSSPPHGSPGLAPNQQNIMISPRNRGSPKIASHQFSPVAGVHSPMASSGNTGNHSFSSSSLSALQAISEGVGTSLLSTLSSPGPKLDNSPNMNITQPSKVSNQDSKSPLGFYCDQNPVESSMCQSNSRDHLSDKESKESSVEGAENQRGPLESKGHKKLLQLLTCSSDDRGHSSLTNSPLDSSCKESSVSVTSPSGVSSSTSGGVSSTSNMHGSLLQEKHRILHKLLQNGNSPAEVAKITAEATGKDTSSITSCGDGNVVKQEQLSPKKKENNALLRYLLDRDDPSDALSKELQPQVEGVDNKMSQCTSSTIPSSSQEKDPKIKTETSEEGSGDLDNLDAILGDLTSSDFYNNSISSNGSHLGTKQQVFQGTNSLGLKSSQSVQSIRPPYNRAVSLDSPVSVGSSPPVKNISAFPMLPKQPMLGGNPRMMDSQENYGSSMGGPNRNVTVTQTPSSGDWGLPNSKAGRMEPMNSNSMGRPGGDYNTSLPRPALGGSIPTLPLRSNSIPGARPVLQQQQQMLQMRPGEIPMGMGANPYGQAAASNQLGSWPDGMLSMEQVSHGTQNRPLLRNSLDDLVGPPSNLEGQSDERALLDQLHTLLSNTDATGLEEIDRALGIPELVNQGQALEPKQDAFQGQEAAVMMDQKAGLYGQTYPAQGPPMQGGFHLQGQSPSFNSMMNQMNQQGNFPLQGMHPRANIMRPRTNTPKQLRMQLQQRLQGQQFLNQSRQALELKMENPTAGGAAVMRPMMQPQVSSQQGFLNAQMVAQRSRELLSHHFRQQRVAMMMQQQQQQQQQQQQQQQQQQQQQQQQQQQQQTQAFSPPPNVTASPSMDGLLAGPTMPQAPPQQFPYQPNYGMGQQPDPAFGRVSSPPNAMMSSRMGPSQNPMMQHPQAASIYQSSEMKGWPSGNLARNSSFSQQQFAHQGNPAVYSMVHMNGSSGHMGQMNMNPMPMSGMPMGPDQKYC

The term inhibition denotes the change of the read-out against control, counted positive when it falls. `CCc1ccc(CN(C)C(=O)c2cc(COc3cccc4cnccc34)on2)cc1`: the inhibition in assay [1] is 18.4% (inactive); in assay [2], 33.7% (active).
Turning to `CCOc1ccc(N2C(=O)C(CC(=O)Nc3ccccc3)N(Cc3ccccn3)C2=S)cc1` (stereo unspecified), the inhibition in assay [1] is 9.7% (inactive); in assay [2], 12.2% (inactive).
`S=c1[nH]nc(C2CCCCC2)n1/N=C/c1ccco1`: the inhibition in assay [1] was -2.38% (inactive); in assay [2] it was -11.2% (inactive).
The like results for `COc1cc2[nH]c3c(Cl)ncnc3c2cc1OC` were, in that order, 32.2% (inactive) and 16.2% (inactive).
The matching figures for `CCN1/C(=C/c2cc[n+](C)cc2)C=Cc2cc(C)ccc21`: 17% (inactive) and 70.9% (active).
As to `c1ccc2c(c1)Nc1ccncc1S2`, the inhibition was 31.2% (inactive) in assay [1] and 16.4% (inactive) in assay [2].
As to `CC(=O)c1c(C)[nH]c(C(=O)OCC(=O)Nc2ccc(C)cc2[N+](=O)[O-])c1C`, the inhibition was 32.4% (inactive) in assay [1] and 52.8% (active) in assay [2].
As to `CCc1c(C)nc2ncnn2c1NCCc1ccc(Cl)cc1`, the inhibition was 23.3% (inactive) in assay [1] and 25.9% (inactive) in assay [2].
With `Cc1c(Cl)cccc1NC(=O)Nc1ccccc1C(N)=O`, the inhibition was 29.1% (inactive) in assay [1] and 27.1% (inactive) in assay [2].
As to `CCOc1cc(C(=O)N2CCC(CC3CC(c4ccc(Cl)cc4)=NO3)(C(=O)NCC3CCCCC3)CC2)cc(OCC)c1OCC` (stereo unspecified), the inhibition was 6.12% (inactive) in assay [1] and 7.56% (inactive) in assay [2].
The like results for `C=CCSc1nsc(NC(=O)Nc2ccc(F)cc2)n1` were, in that order, -4.43% (inactive) and -4.12% (inactive).
Turning to `Cc1ccc(C(=O)NC2c3ccccc3-c3ccccc32)cc1`, the inhibition in assay [1] was 11.3% (inactive); in assay [2], 12.1% (inactive).
Take `Cc1sc(-c2ccccn2)nc1OC(=O)c1ccc(F)cc1F`: the inhibition in assay [1] was 13.9% (inactive); in assay [2] it was 16.1% (inactive).
